Rows were chosen to be rich in hits. Some 1.3% of all compounds tested hit in one or more screens of this group.
PriA SSB inh – inhibitors of Klebsiella pneumoniae PriA binding to SSB C-terminal tail; AlphaScreen SSBct-PriA binding, biotinylated peptide; inhibition, % at 33 µM; actives 0.6% (n = 430,000); AID 1272365; in the data active = inhibition mostly above about 37%, no sharp cut-off; inactive = mostly below about 20%;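 also: plate controls were negative control peptide for no effect and reference peptide for full effect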
TcdB inh – blocks C. difficile toxin B glycohydrolase activity; P18177; TcdB glycohydrolase enzymatic assay, plate reader; actives 0.24% (n = 350,000); AID 652162; inhibition, % at 9.99 µM; in the data active = inhibition above about 10%
DUSP3 inh – DUSP3 (human) phosphatase inhibition | P51452 | recombinant VHR phosphatase, pNPP absorbance | inhibition, % at 13.3 µM | actives 0.52% (n = 290,000) | AID 1654; in the data active = inhibition above about 50%
SARS 3CLpro inh – SARS-CoV 3CLpro protease inhibition; recombinant SARS-CoV 3CLpro, quenched FRET peptide cleavage; inhibition, % at 6 µM; actives 0.14% (n = 290,000); AID 1706; in the data active = inhibition above about 12%
CCHF vOTU inh-1 – CCHFV vOTU protease inhibition | Pep-AMC fluorescence | inhibition, % at 11.5 µM | actives 0.55% (n = 370,000) | AID 651958; also: 0% = vehicle wells with enzyme and 100% = no enzyme wells
Vc quorum ag – quorum light induction in luxS cqsA deficient V. cholerae. activation, % at 18.7 µM. actives 0.16% (n = 350,000). V. cholerae BH1578 lux reporter, luminescence, 6 h; in the data active = activation mostly above about 9.7%, no sharp cut-off
CCHF vOTU inh-2 – confirmation of CCHF virus vOTU protease inhibitors; actives 17% (n = 1,900); Recombinant CCHFV vOTU, Pep-AMC fluorescence; shares compounds with CCHF vOTU inh-1; AID 686976; inhibition, % at 11.5 µM
Starred values were filed as active, the others as inactive; i = inactive; nt = no result shown. Rule as the data show it, unless noted: active = inhibition above about 30%; inactive = the rest.

SMILES	PriA SSB inh	TcdB inh	DUSP3 inh	SARS 3CLpro inh	CCHF vOTU inh-1	Vc quorum ag	CCHF vOTU inh-2
COCCn1c(SCC(=O)NCC2CCCO2)nc2c(c1=O)SC(C)C2 (stereo unspecified)	-9	2	-9	-1	32*	i	-10
Cc1ccc(-n2c(=S)sc3c(=O)n(-c4ccccc4C)c(SCC(=O)O)nc32)cc1C	0	1	-3	6	-10	-1	nt
COc1cccc(NP(=O)(Oc2ccccc2)Oc2ccccc2)c1	-6	nt	-21	3	30*	i	5
O=C1CCn2c1c(O)c1ccccc1c2=O	9	-4	nt	nt	95*	i	34*
Cc1cnc(C2OCCO2)c2cccc(N)c12	nt	-2	nt	nt	38*	i	65*
O=C(CCCn1nc(-c2ccc(F)cc2)ccc1=O)N1CCc2ccccc21	-2	nt	nt	nt	nt	nt	nt
Cc1ccsc1C(=O)C1CCCN(Cc2cnc(N3CCOCC3)s2)C1 (stereo unspecified)	5	1	32	2	0	i	nt
Cc1ccc2c(c1)c1c(n2CC(O)CNC(C)(C)C)CCCC1 (stereo unspecified)	20	0	0	-2	57*	0	-14
S=c1[nH]nc(-c2ccccn2)n1/N=C/c1ccccc1	nt	5	-4	6	7	i	nt
COC(=O)C1C(O)=C(C=Nc2ccc(N)cc2)C(=O)CC1(C)C (stereo unspecified)	12	nt	-2	0	40*	i	-4
Cc1ccc2ncnc(Nc3ccccc3)c2c1	2	2	19	5	5	i	nt
CCOc1ccc(NC(=O)c2ccccc2NS(=O)(=O)c2ccc(F)cc2)c([N+](=O)[O-])c1	-13	nt	7	8	30*	0	-4
CCCCCCCCN1C(=O)[C@H](CC(=O)NCCc2ccccc2OC)C[C@@]2(C(=O)OC)CCCCC=C12	nt	1	nt	nt	47*	nt	10
CN(C)C(=O)c1c2c(nc3ccccc13)CCCC2	18	1	33	4	-8	i	nt
Cc1cccc(NC2=C(NC(=O)c3ccccc3)C(=O)c3ccccc3C2=O)c1	38	nt	26	5	68*	i	37*
O=C(c1nc[nH]c1C(=O)N1CCc2ccccc2C1)N1CCc2ccccc2C1	-3	-3	nt	nt	43*	-2	-3
O=C(O)CN1C(=O)/C(=C\c2cccc(OCc3ccc(F)cc3)c2)SC1=S	8	1	-11	11	36*	-1	28
CCCCc1ccc(C2C3=C(CC(C)(C)CC3=O)NC3=C2C(=O)c2ccccc23)cc1 (stereo unspecified)	22	1	2	2	-10	4	nt
CC(=O)NCCc1nc2ccccc2n1Cc1c(C)c(C)cc(C)c1C	4	nt	nt	nt	nt	nt	nt
COc1cccc2c1C(=O)C=C(C)C2=O	12	1	-7	1	4	0	nt
COC(=O)c1ccc(NC(=O)CNCc2ccncc2)cc1	7	nt	-7	1	32*	0	-11
COc1ccc(-c2c[nH]c(=S)n2-c2cccc(C(F)(F)F)c2)cc1	-1	nt	nt	nt	nt	nt	nt
COc1cccc(CCNC(=O)Cc2csc(Nc3cccc(Cl)c3)n2)c1	5	nt	nt	nt	nt	nt	nt
O=C(Nc1ccc(-c2nnco2)cc1)c1ccccc1	-10	nt	-4	-2	8	nt	nt
COC(=O)[C@]12C[C@H](CC(=O)N3CCOCC3)C(=O)N(CCC3=CCCCC3)C1=C[C@H](C(C)(C)C)O[C@@H]2C	nt	3	nt	nt	30*	nt	-8
SMILES	PriA SSB inh	TcdB inh	DUSP3 inh	SARS 3CLpro inh	CCHF vOTU inh-1	Vc quorum ag	CCHF vOTU inh-2
COC(=O)C1=C(C)N(Cc2cccc(C(F)(F)F)c2)C(=NCc2ccc(C(F)(F)F)cc2)NC1c1cccc(F)c1 (stereo unspecified)	nt	0	nt	nt	38*	nt	3
CCCCc1nnc(NC(=O)C2=COCCO2)s1	-5	0	-9	-1	33*	i	-17
CCc1ccc(S(=O)(=O)Nc2cc(SCC(=O)O)c(O)c3ccccc23)cc1	14	-2	33	5	114*	i	101*
COc1ccc(S(=O)(=O)Cc2ccc(C(=O)NCCc3ccc(S(N)(=O)=O)cc3)o2)cc1	-7	-6	29	0	3	0	nt
Cn1c2c(c(=O)n(C)c1=O)C(c1ccc(O)cc1)NC(=O)N2 (stereo unspecified)	7	nt	nt	nt	nt	nt	nt
CCOc1ccnc2c1c(=O)n(CC(=O)NCc1ccco1)c(=O)n2C	-14	nt	nt	nt	nt	nt	nt
CCOC(=O)/C=C1\CN(Cc2cc(OC)c(OC)c(OC)c2)S(=O)(=O)c2ccc(C(F)(F)F)cc21	-3	0	-7	1	33*	i	3
Cc1ccc(-n2c(C)cc(/C=C3\NC(=O)NC3=O)c2C)c(C)c1	24	-5	-17	3	33*	i	-2
Cc1cc(C(=O)NCc2cc(C3CC3)n(C)n2)c(C)o1	-2	nt	nt	nt	nt	nt	nt
CCOc1ccc(S(=O)(=O)Nc2ccc3c(c2)N(C(=O)C2CC2)CC3)cc1	-1	nt	nt	nt	nt	nt	nt
COc1ccc(CCNS(=O)(=O)c2ccc3c(c2)CCN3C(=O)C2CC2)cc1OC	13	nt	10	0	0	2	nt
COC(=O)c1ccc(S(=O)(=O)NCC2CCN(C(=O)c3ccccc3F)CC2)cc1	-4	nt	nt	nt	nt	nt	nt
CCc1c(C#N)c(SCC(=O)c2ccc(Cl)cc2)nc2c1C(=O)CC(C)(C)C2	-10	nt	nt	nt	nt	nt	nt
COc1ccc(CN2CCN(Cc3ccccc3C(F)(F)F)CC2)c(OC)c1	-10	0	17	-1	30*	i	-2
COc1ccc(CN(C)C(=O)[C@H]2O[C@@H](n3ccc(=O)[nH]c3=O)[C@H](O)[C@@H]2O)cc1OC	nt	0	nt	nt	30*	nt	3
CC(C)CC(=O)Nc1nnc(S(=O)(=O)N2c3ccccc3CC2C)s1 (stereo unspecified)	-11	0	10	0	1	0	nt
COc1nn(C)cc1C(=O)NCCC1=CCCCC1	-8	nt	nt	nt	nt	nt	nt
Cc1cccc(-n2ncc3c(N)ncnc32)c1	-24	6	-3	-1	30*	0	-16
COc1cc(S(=O)(=O)NCc2ccco2)c(C)cc1Br	9	nt	nt	nt	nt	nt	nt
CCOc1ccc2oc(C(=O)NCC3CCCO3)c(C)c2c1 (stereo unspecified)	-16	2	5	-3	-18	0	nt
O=C(O)COc1ccccc1/C=N/NC(=O)Cc1csc(Nc2cccc(C(F)(F)F)c2)n1	nt	-1	4	5	32*	i	-2
CC(c1ccccc1)N1C(=O)c2cccnc2C1=O (stereo unspecified)	-3	2	6	-1	-4	0	nt
COC(=O)c1cccc(-n2c(N)c(C(=O)N3CCCCCC3)sc2=S)c1	27	nt	nt	nt	nt	nt	nt

Screens (PubChem BioAssay)
